According to PubChem BioAssay (NCI):
About 79,000 compounds went through this panel and 15% of them were active in at least one assay; those are over-represented in the sample as a whole. Cut-off read from the data, not from the text of the source: active = growth inhibition above about 70%; inactive = the rest.

Columns and labels:
[1] = NCI Yeast Anticancer Drug Screen. Data for the rad50 strain (AID 155);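 note: 0% = growth of vehicle-only cultures of the same strain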; details: S. cerevisiae rad50 strain growth inhibition; at 50.0 µM; stronger effect = higher value
Outline: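 Relative growth inhibition (compound vs vehicle) was measured in yeast with a defined repair-gene alteration.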

[2] = NCI Yeast Anticancer Drug Screen. Data for the mec2-1 strain (AID 157); details: S. cerevisiae mec2-1 strain, at 50.0 µM, stronger effect = higher value
Outline: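 Strain: mec2-1 (DNA repair/cell cycle alteration). Compound exposure, then growth measured; inhibition expressed relative to vehicle.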

[3] = NCI Yeast Anticancer Drug Screen. Data for the sgs1 mgt1 strain (AID 161);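 note: 0% = growth of cultures given vehicle only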; details: S. cerevisiae sgs1 mgt1 strain, at 50.0 µM, stronger effect = higher value
Outline: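 Genetically altered yeast, compound exposure, growth inhibition relative to vehicle.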

[4] = NCI Yeast Anticancer Drug Screen. Data for the cln2 rad14 strain (AID 165);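 note: 0% = growth equal to vehicle treated cultures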; details: S. cerevisiae cln2 rad14 strain, at 50.0 µM, stronger effect = higher value
Outline: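 Compounds are applied to the cln2 rad14 yeast strain, and growth is then compared with that of vehicle-treated cultures to give inhibition.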

[5] = NCI Yeast Anticancer Drug Screen. Data for the bub3 strain (AID 167); details: S. cerevisiae bub3 mutant strain, at 50.0 µM, stronger effect = higher value
Outline: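 Screening used yeast with an engineered genetic alteration affecting cell cycle control. Compound-exposed cultures were compared with vehicle cultures, and reduced growth was taken as inhibition.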

[6] = NCI Yeast Anticancer Drug Screen. Data for the mlh1 rad18 strain (AID 175); details: S. cerevisiae mlh1 rad18 strain growth inhibition; at 50.0 µM; stronger effect = higher value
Outline: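 Read-out is yeast growth inhibition, calculated against vehicle-only controls. The compound was applied to a strain engineered with DNA damage repair alterations.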

Measured: growth inhibition

Cc1cc(Cc2cc(C)c(N)cc2N)c(N)cc1N
inactive: [1] -1.6% | [2] -49.4% | [3] -23.9% | [4] 15.2% | [5] -2.25% | [6] 15.9%

CC1C(=O)c2ccccc2CC1C(=O)O (stereo not drawn)
inactive: [1] -1.6% | [2] -15.6% | [3] 7.8% | [4] -22.2% | [5] -5.1% | [6] -21%

CC(C)NC(=O)OCc1c(COC(=O)NC(C)C)c(-c2ccc(Cl)c(Cl)c2)n2c1SCC2
inactive: [1] 33.9% | [2] -7.95% | [3] 15.9% | [4] -1.35% | [5] 2.9% | [6] 52.9%

Cc1nc2c(ccc3ccccc32)s1
inactive: [1] 10.4% | [2] -5.35% | [3] 22.7% | [4] 6.45% | [5] 3.5% | [6] 15.4%

CC(C)=CC(=O)OC(=O)C=C(C)C
inactive: [1] -25.3% | [2] -48.4% | [3] -21.2% | [4] 1.8% | [5] -36.6% | [6] -8.65%

CC(C)CCCC(=O)O
inactive: [1] -9.7% | [2] -7.5% | [3] -1.25% | [4] 27.8% | [5] -2.95% | [6] -13.8%

O=C(NCc1ccco1)Nc1c(Cl)cc(Cl)cc1Cl
inactive: [1] -3.1% | [2] -26.1% | [3] -2.85% | [4] 2.65% | [5] -13.4% | [6] -3.6%

O=C(O)/C=C/C(=O)NCc1ccccc1
inactive: [1] 34.6% | [2] 42.6% | [3] 48% | [4] 1.4% | [5] 44.4% | [6] 26.7%

CCCCCCCCCCC1CO1 (stereo not drawn)
inactive: [1] 4.95% | [2] -4.15% | [3] -7% | [4] -23.1% | [5] -13.9% | [6] -8.05%

CCOC(=O)C(C#N)Cc1ccccc1 (stereo not drawn)
inactive: [1] -0.85% | [2] -2.15% | [3] -3.85% | [4] -14.2% | [5] -1.6% | [6] -3.35%

O=C1C=C(O)C(=O)C=C1O
inactive: [1] 4.45% | [2] -10.2% | [3] 14.9% | [4] 0.4% | [5] -2.35% | [6] 28.5%

CC1=NN(c2ccccc2)C(=O)/C1=C\N1CC(=O)NC1=S
inactive: [1] -50.9% | [2] -46% | [3] -11.3% | [4] 5.45% | [5] -49% | [6] -30.4%

C1CNC(C2=NCCN2)=N1
inactive: [1] -4.85% | [2] -8.2% | [3] -24.5% | [4] -26.1% | [5] -31.8% | [6] -7.25%

Cc1ccc(C)n1-c1ccsc1C(=O)NNC(=O)C(Cl)Cl
inactive: [1] 5.9% | [2] 13.9% | [3] 24.8% | [4] 21.1% | [5] 21.7% | [6] 20.7%

N#CCCN(CCCN1CCOCC1)CN1C(=O)c2ccccc2C1=O
inactive: [1] 5.8% | [2] 9.15% | [3] 35.5% | [4] 5.8% | [5] 34.6% | [6] 19.4%

O=c1cc(-c2ccccc2)[nH]c(=S)[nH]1
inactive: [1] -13.4% | [2] -11.9% | [3] 8.65% | [4] -24.8% | [5] 9.1% | [6] -9.55%

COC(=O)Nc1nc2ccc(C(=O)c3cccs3)cc2[nH]1
inactive: [1] -1.25% | [2] 33.4% | [3] 17.5% | [4] -35% | [5] 24.4% | [6] 19%

CC(=Nc1ccccc1)C1=C(O)C(Cc2cccc(F)c2)NC1=O (stereo not drawn)
inactive: [1] 5.3% | [2] 4.35% | [3] 13.6% | [4] 2.3% | [5] -2.5% | [6] -22%

Cc1ccc(O)c(C(=O)c2ccccc2)c1
inactive: [1] 4.3% | [2] -16.7% | [3] 12.5% | [4] -8.8% | [5] -3.65% | [6] 14.7%

NC(=O)NC(=O)c1ccc(Cl)cc1
inactive: [1] 14.8% | [2] -7.05% | [3] 19.2% | [4] 29.1% | [5] -1.05% | [6] 11.3%

NC(=S)N/N=C/c1ccc(N)cc1
inactive: [1] 7.2% | [2] -2.35% | [3] 0.9% | [4] -1.35% | [5] 2.35% | [6] 7.5%

Oc1ccc(N=Nc2ccc(Br)cc2)c(O)c1
inactive: [1] 4.15% | [2] 31.3% | [3] 30.2% | [4] -20.1% | [5] 33.6% | [6] 22.8%

O=[N+]([O-])c1ccc(CO)cc1
inactive: [1] 0.15% | [2] 0.35% | [3] 8.85% | [4] 6.75% | [5] 22.1% | [6] 4.1%

N/N=C(/Cc1ccccc1)NNC(N)=S
inactive: [1] 1.95% | [2] -13.7% | [3] -26.6% | [4] -4.2% | [5] -12% | [6] -0.45%

Nc1ccc(NC(=O)c2cccc(N)c2)cc1
inactive: [1] 15.2% | [2] 3.5% | [3] 6.4% | [4] -7.8% | [5] 19.2% | [6] 22%

O=C(c1ccc(O)cc1)c1ccc(O)cc1
inactive: [1] 30.4% | [2] -6.6% | [3] 15.2% | [4] -49.1% | [5] -9.15% | [6] 17.2%

CC(=O)N(C)c1ccc([N+](=O)[O-])cc1
inactive: [1] 21.8% | [2] -5.6% | [3] 21.2% | [4] 26.2% | [5] 24.4% | [6] 1.3%

CC1NC(=O)NC1CCCCCC(=O)O (stereo not drawn)
inactive: [1] 8.3% | [2] 11.4% | [3] 13.8% | [4] 12.5% | [5] 4.6% | [6] 17.3%

CCCCN(CCCC)CCCO
inactive: [1] -14.4% | [2] -24.5% | [3] -11.3% | [4] -27.7% | [5] -2.7% | [6] -21.1%

CC1(c2ccccc2)NC(=O)NC1=O (stereo not drawn)
inactive: [1] 26.7% | [2] -8.85% | [3] 0.8% | [4] -1.3% | [5] -7.65% | [6] 23.9%

N#CC(=Nc1cccc(F)c1)C1=C(O)c2ccccc2C1=O
inactive: [1] 11.6% | [2] -2.6% | [3] 22.4% | [4] 27.6% | [5] 20.5% | [6] 18.8%

C=CC[N+](C)(C)C
inactive: [1] 6.75% | [2] -27.9% | [3] 5.75% | [4] 7.7% | [5] 14.2% | [6] 7.4%

CCC(C)(O)c1ccc(C)cc1 (stereo not drawn)
inactive: [1] 26.5% | [2] 33% | [3] 31.8% | [4] -21.1% | [5] 19.6% | [6] 6.4%

Nc1nc(N)c2cc(S(=O)(=O)c3cccc(C(F)(F)F)c3)ccc2n1
inactive: [1] 34% | [2] 24.9% | [3] 7.4% | [4] 11.2% | [5] -15.4% | [6] -59.4%

O=[N+]([O-])c1ccc(-c2ncc(-c3ccc(Br)cc3)o2)cc1
inactive: [1] -0.1% | [2] -3.3% | [3] 21.9% | [4] 11.6% | [5] 17.2% | [6] 3.45%

CCCCC(O)c1ccccc1 (stereo not drawn)
inactive: [1] -16.6% | [2] -4.15% | [3] -24.7% | [4] -21.8% | [5] -12.9% | [6] 6.8%

CC1Cc2ccccc2O1 (stereo not drawn)
inactive: [1] 2.7% | [2] 0.35% | [3] -3.7% | [4] -2.35% | [5] 2.9% | [6] 11%

CCOC(=O)c1ccc(Nc2sc(C(=O)c3cccc([N+](=O)[O-])c3)c(N)c2C#N)cc1
inactive: [1] -9.95% | [2] -9.95% | [3] -0.95% | [4] 5.75% | [5] 2.8% | [6] 0.55%

Clc1ccc(-c2nnc(-c3cccc4ccccc34)o2)cc1
inactive: [1] -22.9% | [2] -56.9% | [3] -29.4% | [4] 0.15% | [5] -19.6% | [6] -24.6%

C=CCOC(=O)C(=O)OCC=C
inactive: [1] 18.8% | [2] 30.6% | [3] -25.9% | [4] 1.95% | [5] 5.35% | [6] 14.8%

O=[N+]([O-])c1ccc(/C=C/C=C/c2ccccc2)c(Cl)c1
inactive: [1] -8.75% | [2] -18.3% | [3] -3.4% | [4] -45.1% | [5] -4.85% | [6] -11.4%

O=C1C=CC(=O)N1c1ccc(I)cc1Cl
inactive: [1] 29.9% | [2] 18.3% | [3] 44.1% | [4] 23.8% | [5] 32.3% | [6] 22.1%

Nc1ccccc1C(=O)Nc1ccc(Cl)cc1Cl
inactive: [1] -9.1% | [2] -22.4% | [3] 7.4% | [4] 4.85% | [5] 21.9% | [6] 2.35%
